# A selection: hits, their analogues and other compounds. The true share with any hit is near 12%.
# Sfp inh: blocks B. subtilis Sfp PPTase activity | 3.5% of 310,000 active | AID 1490 | Biochemical Sfp PPTase activity, qHTS | Q9F4F7 | Potency, µM, for inactives: largest response in the series, negative = inhibition, actives largely listed as inhibitors;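 note: the enzyme is Sfp with the accession as filed and its product quenches rhodamine fluorescence; 0% = enzyme reaction without inhibitor and -100% = no enzyme wells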
#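 After 15 min at room temperature with compound, 15 nM Sfp received 5 uM rhodamine-CoA plus 12.5 uM BHQ-2-ybbR (50 mM Hepes pH 7.6, 10 mM MgCl2). Rate came from the fluorescence difference over 30 min, ex 525/em 598 nm.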
# JMJD2A Tudor inh: JMJD2A Tudor domain (human) inhibition; AlphaScreen JMJD2A-Tudor / H3K4me3 peptide binding; 4.4% of 390,000 active; Potency, µM (highest dose often 114 µM), inactives show at the top dose activity change, negative = inhibition, hits mostly inhibitors; O75164; AID 504339; note: % is set by controls: 0 for no effect and ±100 for the full control effect; nearly all actives have a fitted effect of over 50% in size
# HP1b chromo inh: HP1-beta chromodomain-methylated histone interaction inhibition; AlphaScreen HP1-beta / biotin-H3K9me3 peptide binding; Potency, µM (highest dose often 114 µM), for inactives: at the top dose activity change, negative = inhibition, hits mostly inhibitors; 0.56% of 390,000 active; P83916; note: nearly all actives have a fitted effect of over 70% in size
# Target sequence (P83916 whole entry, looked up): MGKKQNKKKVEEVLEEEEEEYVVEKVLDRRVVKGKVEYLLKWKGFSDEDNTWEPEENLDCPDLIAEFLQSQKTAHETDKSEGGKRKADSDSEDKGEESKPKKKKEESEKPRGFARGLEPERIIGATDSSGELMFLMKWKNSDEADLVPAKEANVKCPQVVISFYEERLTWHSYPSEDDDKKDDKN
#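 Compound inhibition of the preformed complex between 50 nM HP1-beta and 50 nM biotinylated H3K9me3 peptide was read by AlphaScreen. Buffer was PBS pH 7.4 with 0.01% Tween-20. Incubations ran 30 min at room temperature, with 10 ug/mL donor/acceptor beads.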
# BAZ2B block: blocks human BAZ2B; Q9UIF8; AlphaScreen BAZ2B-H3K14Ac peptide displacement; Potency, µM (doses to about 114 µM), for the others: at the highest dose activity change, negative = inhibition, hits mostly inhibitors; 4.4% of 360,000 active; AID 504333; note: % is set by controls: 0 for no effect and ±100 for the full control effect; nearly all actives have a fitted effect of over 60% in size
#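 Inhibition is scored as reduced AlphaScreen emission. The BAZ2B/b-H3(5-23)K14Ac complex (50 nM each) in PBS pH 7.4, 0.01% Tween-20 meets compound (up to 110 uM) for 30 min at RT before bead addition.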
# L3MBTL1 inh: blocks human L3MBTL1. 0.66% of 230,000 active. Q9Y468. AlphaScreen L3MBTL1–H3K9me1 peptide binding. Potency, µM (titrated, usually from 57.1 µM), inactives show at the highest dose activity, negative = inhibition, usual class: inhibitors; note: % is set by controls: 0 for no effect and ±100 for the full control effect; nearly all actives have a fitted effect of over 60% in size
#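 Read-out is AlphaScreen signal from streptavidin donor and nickel chelate acceptor beads (10 ug/mL final each) bridging L3MBTL1 (50 nM) and biotinylated K9-monomethylated H3(1-15) peptide (75 nM), after 30 min compound exposure at room temperature.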
# G9a inh: blocks human histone lysine methyltransferase G9a. Q96KQ7. G9a H3K9 monomethylation, AlphaScreen, 2 h. Potency, µM (series often up to 102 µM), inactives show top-dose activity, negative = inhibition, hits mostly inhibitors. 8.8% of 350,000 active. AID 504332; note: % is set by controls: 0 for no effect and ±100 for the full control effect; nearly all actives have a fitted effect of over 75% in size
# Target sequence (Q96KQ7 913-1193 limits assumed): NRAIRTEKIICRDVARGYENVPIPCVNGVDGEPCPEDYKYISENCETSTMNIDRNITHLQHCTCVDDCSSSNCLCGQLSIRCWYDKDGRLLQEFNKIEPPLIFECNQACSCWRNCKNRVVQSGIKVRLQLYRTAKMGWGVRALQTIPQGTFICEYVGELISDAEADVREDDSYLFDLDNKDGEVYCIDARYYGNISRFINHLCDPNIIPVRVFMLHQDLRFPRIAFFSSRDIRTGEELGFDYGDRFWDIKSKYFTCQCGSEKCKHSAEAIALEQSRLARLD
#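 Signal arises when biotinylated H3K9 peptide, once monomethylated, bridges streptavidin donor and antibody-captured acceptor beads. Enzyme at 20 nM was preincubated 15 min with test compounds; peptide 500 nM and SAM 20 uM then reacted for 2 h.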
# * = called active by the depositor; u = inconclusive; x = no result given; [ ] = dose if it differs, or a comment. Calls come from the whole dose curve; as a rule, active = well fitted curve in the direction sought with a large enough effect; inconclusive = small, poorly fitted or top-dose-only effect, or another doubt; inactive = no such curve, though single readings can be large; an effect the other way counts as inactive or inconclusive. Potency is the fitted concentration of half-maximal effect.
SMILES,Sfp inh,JMJD2A Tudor inh,HP1b chromo inh,BAZ2B block,L3MBTL1 inh,G9a inh
Cc1[nH]c2ccccc2c1N=Nc1ccccc1F,9.2%,44.7µM*,u,39.8µM*,x,39.8µM*
C1=CC2CC1CC2CN1CCN(Cc2ccccc2)CC1 (centres undefined),79.4µM*,1.12µM*,u,23.0%,x,2µM*
O=C1c2ccccc2NC(c2ccccc2OCc2ccccc2)N1Cc1ccco1 (centres undefined),x,-10.0%[57.1 µM],11.8%[57 µM],x,x,x
N#CCN1CCC(c2cc(-c3ccco3)n[nH]2)CC1,11.2µM*,-21.1%[11.4 µM],u,-15.8%,3.7%,-41.9%
CCNC(=O)COC(=O)CNC(=O)c1cc(Cl)cc([N+](=O)[O-])c1,-22.8%,-4.2%,3.4%,23.9%,30.1%,7.1%[59 µM]
COc1cc(CNc2ccc(O)cc2)cc(Br)c1OCc1ccccc1F,28.2µM*,u,u,u,u,11.2µM*
CCN(CC(=O)Nc1ccc(NC(C)=O)cc1)C(=O)c1ccccc1SCc1c(C)noc1C,x,-31.7%,2.3%,56.2µM*,4.8%,39.8µM*
Cc1nnnn1/C(=C\c1ccccc1)C(=O)OCC(=O)Nc1cccc(S(=O)(=O)N(C)C)c1,x,-23.4%,30.0%,-1.6%,-3.0%,9.9%[0.501 µM]
CCn1c(N)c(C(N)=O)sc1=S,14.1µM*,-12.2%,-38.9%,-0.5%,10.0%,u
CCC(Sc1nc(C)cc(=O)[nH]1)C(=O)Nc1nc2c(s1)CCCC2 (centres undefined),-5.3%,-17.9%,21.2%,u,-13.0%,44.7µM*
Cc1cc(/C=N/O)c(C)n1-c1ccc(Br)cc1,-6.0%,u,u,44.7µM*,-15.4%,u
CCCn1c(SCC(=O)c2ccc3c(c2)OCCO3)n[nH]c1=O,-18.9%,-6.8%[57.1 µM],45.0%,x,-11.3%,11.0%
COC(=O)Cn1ncn2c(cc3oc(C)cc32)c1=O,56.2µM*,4.8%,40.6%,5.6%,-1.5%,u
CCOc1ccc(-c2c(C)sc3nc[nH]c(=O)c23)cc1,12.9%,89.1µM*,47.9%,-0.2%,-0.9%,9.7%
O=C(CN1CCN(S(=O)(=O)c2ccc(F)c(Cl)c2)CC1)N1CCc2ccccc2C1,x,-9.8%,26.9%,x,x,x
N#Cc1c(Nc2ccccc2)sc(C(=O)c2ccccc2)c1N,-17.5%,u,-24.6%,u,-3.3%,10µM*
CN(C)c1ccc(-c2cncnc2NCCN2CCOCC2)cc1,79.4µM*,x,x,x,x,-1.5%[0.501 µM]
CC(C)C[C@@H](C(=O)N[C@@H](Cc1c[nH]c2ccccc12)C(N)=O)N1C[C@]2(CCCN2C(=O)[C@H](Cc2ccccc2)NC(=O)[C@H](Cc2ccccc2)NC(=O)[C@H](CCC(N)=O)NC(=O)[C@H](CCC(N)=O)NC(=O)[C@@H]2CCCN2C(=O)[C@H](CCCCN)NC(=O)[C@@H]2CCCN2C(=O)[C@@H](N)CCCNC(=N)N)CC1=O,-2.3%,x,x,x,x,x
NC(=O)COc1c(-c2ccco2)oc2ccccc2c1=O,89.1µM*,-14.0%,8.6%,-5.8%,25.4%,-50.4%
COc1ccc(NS(=O)(=O)c2ccc3nc(COc4ccc(Cl)c(C)c4)[nH]c3c2)cc1,36.2%,-26.0%,0.7%,-3.3%,-0.3%,44.7µM*
O=C(CC(C(=O)O)c1ccc(F)cc1)c1ccc(Cl)cc1 (centres undefined),7.8%,-7.6%,47.1%,-8.4%,x,9.3%
Cc1nn(C)c(C)c1NC(=S)Nc1ccc(S(=O)(=O)Nc2ncccn2)cc1,-19.3%,-5.9%,12.2%,-15.1%,x,70.8µM*
COc1ccccc1C(C)NC(=O)c1ccc(S(=O)(=O)NCc2ccco2)cc1 (centres undefined),x,u,-14.9%,x,2.0%,x
COc1cccc(-c2cn(-c3cccc(C(F)(F)F)c3)c(=S)[nH]2)c1,-9.9%,-8.5%,20.5%,-23.6%,x,22.7%[0.501 µM]
COc1ccc2ccc3ccc(OC)c(OC(C)=O)c3c2c1,x,29.9%,78.8%,x,x,x
SMILES,Sfp inh,JMJD2A Tudor inh,HP1b chromo inh,BAZ2B block,L3MBTL1 inh,G9a inh
O=C(Cn1ncc(Cl)c(Cl)c1=O)N1CCN(S(=O)(=O)c2ccc3ccccc3c2)CC1,12.7%,-4.2%,35.6%,11.2%,-6.2%,44.7µM*
COc1ccc(C)cc1NS(=O)(=O)c1ccc2c(c1)CCN2C(C)=O,-0.9%,-14.6%,20.5%,-23.6%,x,-7.8%
O=C(CN1CCN(c2ccc([N+](=O)[O-])cc2)CC1)c1ccccc1,u,u,-4.1%,-25.7%,x,7.08µM*
O=C(CSc1nnc(NC(=O)C2CC(=O)N(c3ccccc3)C2)s1)NC1CCCC1 (centres undefined),9.1%,-2.9%,13.6%,1.8%,x,0.9%
NC(=O)c1ccc(OCc2ccccc2)nc1,x,-10.3%,12.8%,x,x,x
CCCCN(C)S(=O)(=O)c1cc2c3c(c1)CCC(=O)N3CCC2,6.6%,-5.5%,38.1%,-3.2%,x,6.8%
CC1(C)Cc2nc3oc4c(=S)nc[nH]c4c3cc2CO1,22.4µM*,25.1µM*,24.6%,7.0%,-0.8%,44.7µM*
O=C(c1ccncc1)N1CCC[C@@]2(CCN(C(c3ccccc3)c3ccccc3)C2)C1,2.2%,x,x,x,x,1.2%[12.7 µM]
NC1=CC(=O)C(=O)c2ccccc21,x,-17.1%,-1.5%,x,x,x
COCCNc1oc(-c2ccco2)nc1S(=O)(=O)c1ccccc1,5.2%,-15.1%,24.2%,-10.3%,x,u
NC1=Nc2cccc3cccc1c23,8.8%,u,-12.6%,-17.4%,-33.7%,-36.9%
COc1cc(OC)c(OC)cc1CN1CCc2nc(N3CCN(C)CC3)ncc2C1,x,u,21.2%,u,x,-1.7%[12.7 µM]
O=C(Nc1cccc(C(=O)O)c1)/C(=C/c1cccc([N+](=O)[O-])c1)NC(=O)c1cccc(Br)c1,x,-23.0%,21.3%,x,x,x
CCOC(=O)c1ccccc1NC(=O)CSc1cc(C)[nH]c(=O)n1,x,-0.6%,27.1%,0.3%,x,-2.6%[59 µM]
COC(=O)[C@@]12CCCCN1[C@H](c1ccc(-c3ccc(F)cc3)c(OC)c1)[C@@H]1C(=O)N(C)C(=O)[C@@H]12,x,-34.7%,18.0%,-25.1%,-12.0%,15.5%[2.33 µM]
O=S(=O)(c1ccc(Br)cc1)N1CCN(c2nc(-c3cccs3)nc3ccccc23)CC1,x,-27.7%,18.3%,x,x,x
O=C1NC(=O)/C(=C\c2ccc(Br)o2)S1,u,u,19.6%,-36.1%,x,44.7µM*
Cc1noc(/C=C/c2cccs2)c1S(=O)(=O)N1CCC(C(=O)Nc2ccc(F)c(Cl)c2)CC1,x,-11.0%,26.1%,x,x,-3.0%[59 µM]
COc1ccc(C(=O)CN2CCN(c3cc(C)nc4ccccc34)CC2)cc1,0.2%,-17.4%,36.6%,-11.8%,-10.5%,12.6µM*

# Assay outcomes: PubChem, National Center for Advancing Translational Sciences (NCATS)
